Out of some 52,000 compounds screened, about 4,300 (8.3%) were called active. This is one part of a sample in which actives are shown more often than they occur. Rule as the data show it: active = survival mostly below about 52% (no sharp cut-off); inactive = mostly above about 56%.

This assay has as its system DeltatarO mutant. Description: growth inhibition of S. aureus wild type versus tarO mutant, primary screen, teichoic acid synthesis inhibitors, RN4220, OD600 (AID 463173). The following applies: OD600, 18 h, active compounds read low, screened at 18.75 µg/mL (by protocol).
Regarding `Cc1cc(C)c2c(n1)SCCN2C(=O)Nc1ccc(C(=O)Nc2cc(Cl)ccc2C)cc1`, the survival was 97% (inactive).
Take `CCOc1ccc(NC(=O)c2oc3ccccc3c2NC(=O)c2c(F)cccc2F)cc1`: the survival is 91% (inactive).
The value for `CCOc1cc(CNC(=O)Cn2c(=O)c3cccn3c3ccc(F)cc32)cc(OCC)c1OCC` was 50% (inactive); that for `O=C(NCCc1ccccc1)c1cc(-c2ccccc2)nc2n[nH]c(-c3ccccc3)c12` was 55% (inactive); that for `CN(C)c1ccc(C(CNC(=O)c2ccccc2)N2CCc3ccccc32)cc1` (centres undefined) was 115% (inactive).
The value for `CCCCC(=O)Nc1cccc(-c2nc3ccccc3s2)c1` was 41% (active); that for `Cc1ccc(-c2nnc(Nc3cccc(Cl)c3)c3ccccc23)cc1S(=O)(=O)N1CCCCC1` was 65% (inactive).
As for `C/C(Cc1nc2ccccc2[nH]1)=N/Nc1ccccc1`, the figure is 2% (active); as for `O=C(Cc1ccccc1)Nc1sc2c(c1C(=O)Nc1ccccc1)CCCCC2`, 50% (inactive); as for `Cc1cc(F)ccc1Nc1nc2ccc(Cl)cc2n2cnnc12`, 90% (inactive).
As to `Cc1ccc(O)c(C(CC(=O)NCC2(c3ccccc3)CCCC2)c2ccccc2)c1` (centres undefined), the survival was 82% (inactive).
With `COC(=O)c1ccccc1NC(=S)N(Cc1ccco1)Cc1cc2cc(C)ccc2[nH]c1=O`, the survival was 94% (inactive).
The value for `Cc1ccccc1Nc1c(-c2ccccc2)nc2cccc(C)n12` was 98% (inactive); that for `Cc1ccc(-n2c3c(cc(C(=O)Nc4ccccc4C(N)=O)c2=O)C(=O)CC(C)(C)C3)cc1` was 49% (inactive); that for `O=C(CCC(=O)N1Cc2ccccc2Oc2ncccc21)Nc1ccc(Cl)cc1` was 37% (active).
The value for `COc1ccc(NC(=O)c2ccc3c(c2)N(Cc2cccc(Cl)c2)C(=O)c2ccccc2S3=O)cc1Cl` (centres undefined) was 112% (inactive).
The value for `CC1(c2ccccc2)CC(C)(C)N(C(=O)c2ccccc2Cl)c2ccccc21` (centres undefined) was -4% (active); that for `COC(=O)CCNC(=O)NC(CCC(C)C)c1c(-n2cccc2)sc2c1CCN(C)C2` (centres undefined) was 75% (inactive); that for `N#CC1=C(N)Oc2c(c(=O)oc3ccccc23)C12C(=O)Nc1ccccc12` (centres undefined) was 102% (inactive).
As to `Cc1cccc(NC(=O)CN2C(=O)c3ccccc3Sc3ncccc32)c1C`, the survival was 90% (inactive).
As for `CC(=O)Nc1ccc(S(=O)(=O)N2CCC(N3CCN(Cc4ccc(C)cc4)C(=O)C3=O)CC2)cc1`, the figure is 83% (inactive).
As for `COc1cccc(-c2ccc3c(N)c(C(=O)NCc4ccc(Cl)cc4)sc3n2)c1`, the figure is 41% (active); as for `CCOc1ccc(-c2cc(NC(=O)Nc3ccccc3C(F)(F)F)c(C(=O)OC)s2)cc1`, 60% (inactive); as for `Cc1ccc(Nc2nc(N)nc(CSc3nccn3C)n2)cc1`, 93% (inactive).
Take `CCn1c(C(=O)NCc2ccccc2Cl)cc2sc(Cl)cc21`: the survival is 63% (inactive).
The value for `Cc1ccc(-n2nnc(-c3nsc(NC(=O)c4cccc(Cl)c4)n3)c2C)cc1C` was 76% (inactive); that for `COC(=O)c1c(NC(=O)c2nc(SCc3ccc(C)cc3)ncc2Cl)sc2c1CCCC2` was 46% (active); that for `Cc1ccc(CNC(=O)CCN2C(=O)COc3ccc(C)cc32)cc1` was 50% (active).
As for `COc1ccc(CNC(=O)CSc2ncc(S(=O)(=O)c3ccc(Br)cc3)c(=O)[nH]2)cc1`, the figure is 62% (inactive); as for `CC(CCc1ccccc1)NC(=O)CSc1n[nH]c(-c2ccc(F)cc2)n1` (centres undefined), 126% (inactive).
The value for `Cc1cc(C)cc(NC(=O)CCS(=O)(=O)c2ccc3nc(C)sc3c2)c1` was 50% (inactive); that for `Cc1cc2nn(-c3ccc(F)cc3)nc2cc1NC(=O)c1ccc(OC(C)C)cc1` was 64% (inactive).
With `CCOc1ccccc1N(CC)C(=O)Nc1cn(C)c(=O)c2ccccc12`, the survival was 94% (inactive).
As for `COc1ccccc1CNC(=O)CCC(=O)N1CC(C)Sc2ccccc21` (centres undefined), the figure is 111% (inactive); as for `CC(Sc1nnc(-c2ccccc2Br)o1)C(=O)Nc1cccc(Cl)c1` (centres undefined), 34% (active).
The value for `CCOc1ccc(NC(=O)CSc2ncc3c(n2)-c2ccccc2N(C)S3(=O)=O)cc1` was 75% (inactive).
The value for `CCOc1ccccc1C1Nc2ccccc2-c2nnc(SCc3ccccc3)nc2O1` (centres undefined) was 44% (active); that for `CCCn1c2c(c(O)c(C(=O)Nc3ccccc3F)c1=O)CCCC2` was 93% (inactive).
For `CCOC(=O)c1cnc(NCc2ccccc2OC)c2ccccc12`, the survival was 89% (inactive).
As to `Cc1ccc2oc(C(=O)Nc3c(C(=O)Nc4cccc(Cl)c4)oc4ccccc34)cc(=O)c2c1`, the survival was 67% (inactive).
The value for `Cc1cccc(-c2nc3ccccc3n2Cc2ccccc2)c1` was 0% (active); that for `O=C(Nc1nnc(S(=O)(=O)N2CCCCCC2)s1)c1cccc(Br)c1` was 9% (active); that for `COc1ccc(OCCn2nnc3sc4c(c3c2=O)CCCC4)cc1` was 83% (inactive).
The value for `CCOc1ccc(CCNC(=O)c2sc3nc4n(c(=O)c3c2C)CCCC4)cc1` was 75% (inactive); that for `Nc1ccc2nc(CN3CCOCC3)[nH]c2c1` was 88% (inactive).
As for `CCC(Sc1nccn1C)C(=O)Nc1cc(C)on1` (centres undefined), the figure is 90% (inactive); as for `N#Cc1c2c(c(N3CCOCC3)[nH]c1=S)CCCC2`, 94% (inactive); as for `Cc1cc(C)cc(Oc2c(C(F)(F)F)oc3cc(OCC(=O)NC4CCCCC4)ccc3c2=O)c1`, 110% (inactive).
Take `Cc1ccc(Cl)cc1N1CCN(CCNC(=O)Nc2ccccc2Cl)CC1`: the survival is 77% (inactive).
The value for `Cc1ccc(CNC(=O)C(C)n2c(=O)cc(C(F)(F)F)c3c(C)nn(C)c32)cc1` (centres undefined) was 67% (inactive); that for `COCCCNC(=O)c1ccc(Cn2c(=O)c3ccccc3n(Cc3ccc(Cl)cc3)c2=O)cc1` was 89% (inactive); that for `Cn1c(=O)c2c(-c3ccccc3)n3c(c2n(C)c1=O)C(c1ccccc1[N+](=O)[O-])Nc1ccccc1-3` (centres undefined) was 79% (inactive).
The value for `CC(C)c1ccc(Nc2c(-c3ccco3)nc3ccccn23)cc1` was 42% (inactive).
The value for `Cc1ccc2c(c1)c(=O)c1ccccc1n2CCCC(=O)Nc1ccc(F)cc1F` was 49% (active).
For `CCc1ccc(NCc2cc3ccc(OC)cc3n(CC(=O)Nc3c(C)cc(C)cc3C)c2=O)cc1`, the survival is 76% (inactive).
As for `Cc1ccc(-n2nc(C)c(C(=O)NCCCN3CCN(c4ccc(F)cc4)CC3)c2-n2cccc2)cc1`, the figure is 92% (inactive); as for `CCSc1nc2ccccc2c(OCc2cc(C(=O)OC)ccc2OC)c1C(=O)OC`, -12% (active).
The value for `CCCN1CCN(C(=O)Cn2c(-c3cccs3)cc3ccccc32)CC1` was 95% (inactive); that for `N#CSc1cnc(NC2CCCCC2)s1` was 1% (active); that for `Cc1cc2nc(-c3cccc(NC(=O)COc4ccc(Cl)c(C)c4)c3)oc2cc1C` was 64% (inactive).
The value for `CCN(c1ccc(OC)cc1)S(=O)(=O)c1ccc2[nH]c(=O)ccc2c1` was 79% (inactive).
`CC(C)Cc1nn2c(=O)cc(COC(=O)c3ccccc3NC(=O)c3ccccc3)nc2s1`: the survival was 117% (inactive).
As for `CC1(c2ccc(Cl)cc2)CC(C)(C)N(C(=O)c2ccccc2)c2ccccc21` (centres undefined), the survival was -4% (active).
The value for `O=C(NCCc1ccc(Cl)cc1)c1ccc2c(c1)N(Cc1ccccc1)CCS2` was 102% (inactive); that for `CCN1CCN(C(C)C(=O)NCc2ccc(OC)cc2)CC1` (centres undefined) was 85% (inactive); that for `O=c1c2ccccc2nc(-c2ccccc2)n1CCCn1ccnc1` was 107% (inactive).
Take `Cc1ccc(NC(=O)c2cc(-c3ccc(Br)s3)nc3ccccc23)cc1F`: the survival is 59% (inactive).
As for `COc1ccc(Cl)cc1C(=O)Nc1sc2c(c1C(=O)OC(C)C)CCCC2`, the figure is 61% (inactive); as for `O=C(Nc1ccccc1[N+](=O)[O-])c1csnn1`, 73% (inactive).
On to `CCOC(=O)Cn1c(-c2cccs2)cc2cc(Cl)ccc21`, for which the survival was 59% (inactive).
The value for `COc1ccc(Cl)cc1NC(=O)CN(c1cccc(C)c1C)S(=O)(=O)c1ccccc1` was 72% (inactive); that for `CC(NC(=O)c1ccc2c(c1)N(Cc1ccc(Cl)cc1)C(=O)CS2)c1ccccc1` (centres undefined) was 48% (active).
The value for `COc1ccccc1C(=O)Nc1ccc(OCc2cc(=O)n3cc(C)sc3n2)cc1` was 130% (inactive); that for `Cc1ccc(CSc2cn(CCNC(=O)c3cccs3)c3ccccc23)cc1` was 58% (inactive).
As for `CC(=O)c1cccc(S(=O)(=O)NCCc2csc3nc(-c4ccc(F)cc4)nn23)c1`, the figure is 88% (inactive); as for `CCc1ccc(C2c3c(n[nH]c3C)C(=O)N2c2ccc(C)cc2)cc1` (centres undefined), 8% (active); as for `CCN1CCN(c2cc(C)c3cc(NC(=O)c4cccc(C(F)(F)F)c4)ccc3n2)CC1`, 63% (inactive).
For the compound `CCOC(=O)c1cc(C)n(CC2CCC(C(=O)Nc3ccc(C)c(F)c3)CC2)c1C` (centres undefined), the survival is 64% (inactive).
As for `Cc1cc(C)c(/C=C/c2onc(C)c2S(=O)(=O)N2CCC(C(=O)NCCc3ccccc3)CC2)c(C)c1`, the figure is 94% (inactive); as for `CC(C)n1c(=O)c2oc3ccccc3c2n(Cc2ccccc2F)c1=O`, 50% (inactive).
The value for `Cc1ccc(Cl)cc1NC(=O)c1sc2nc(C)c(C)c(C)c2c1N` was 75% (inactive).
The value for `Cc1ccc(CCNC(=O)c2oc(=O)c3ccccc3c2-c2ccc(C)cc2)cc1` was 28% (active); that for `CCOc1ccc(/C=C/C(=O)Nc2sc3c(c2C(=O)OC)C(C(=O)OC)CC3)cc1` (centres undefined) was 56% (inactive).
`COc1cccc(C(=O)NC(=O)Nc2ccc(-n3nc(C(F)(F)F)cc3C(F)(F)F)cc2)c1`: the survival is 81% (inactive).
The value for `CCOC(=O)c1ccc(NC2SC(=O)N(Cc3cccc(C(=O)O)c3)C2=O)cc1` (centres undefined) was 60% (inactive); that for `Cc1ccc(Sc2c(C)nn(-c3ccccc3)c2OC(=O)C(C)(C)C)cc1` was -10% (active); that for `COc1ccc(Cc2nc3ccc(C(=O)NCc4cc(Br)ccc4OC)cc3o2)cc1` was 93% (inactive).
The value for `Cc1ccc(C)c(N2CCN(S(=O)(=O)c3cnc(N)nc3)CC2)c1` was 86% (inactive); that for `Cc1c(C(=O)N(C)C)sc2c1c(=O)n(-c1ccccc1C(F)(F)F)c(=O)n2Cc1cccc(F)c1` was 78% (inactive).
